Reference: PubChem BioAssay (Tox21)
Records with an inconclusive call do not appear. A call without a number means that no potency is given here. Calls of active or inactive are those of the source. Unless noted, calls come from the whole dose curve; as a rule, active = well fitted curve in the direction sought with a large enough effect in the repeat runs; inconclusive = weak or mixed curves; inactive = no such curve, though single readings can be large; an effect the other way counts as inactive or inconclusive.

Key:
[1] = target: Luciferin 4-monooxygenase (Photinus pyralis) (UniProt P08659); test: qHTS assay to identify small molecule inhibitors of firefly luciferase (AID 1224835); note: nearly all actives have a fitted effect of over 25% in size; note: potency is the fitted concentration of half-maximal effect
Summary of the method: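 Inhibition of purified Photinus luciferase is measured by luminescence. Substrate levels (D-luciferin, ATP) sit at their KM values. Each compound is tested in a concentration series.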

[2] = qHTS assay to identify small molecule agonists of the constitutive androstane receptor (CAR) signaling pathway - cell viability counter screen (AID 1224836); note: series mostly up to about 92 µM; nearly all actives have a fitted effect of over 45% in size
Summary of the method: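 Counter screen multiplexed with the CAR reporter readout: HepG2 cells co-transfected with hCAR and the CYP2B6-2.2kb construct receive a 15-concentration compound series and 0.75 uM PK11195 (final), then CellTiter-Fluor fluorescence is read after 23 h.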

[3] = target: Nuclear receptor subfamily 1 group I member 3 (Homo sapiens) (UniProt Q14994); test: qHTS assay to identify small molecule antagonists of the constitutive androstane receptor (CAR) signaling pathway (AID 1224838); note: nearly all actives have a fitted effect of over 40% in size; note: potency is the fitted concentration of half-maximal effect
Summary of the method: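 HepG2 cells stably co-transfected with hCAR and a CYP2B6-2.2kb luciferase reporter were seeded 4 h before compound addition at 15 concentrations. Cells were stimulated with 50 nM CITCO (final) for 24 h at 37 C; luciferase luminescence was then read.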

[4] = target: Nuclear receptor subfamily 1 group I member 3 (Homo sapiens) (UniProt Q14994); test: qHTS assay to identify small molecule agonists of the constitutive androstane receptor (CAR) signaling pathway (AID 1224839); note: nearly all actives have a fitted effect of over 15% in size; note: potency is the fitted concentration of half-maximal effect
Summary of the method: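 A 15-concentration quantitative screen uses HepG2 cells co-transfected stably with human CAR and CYP2B6-2.2kb reporter. Treatment lasts 24 h with 0.75 uM PK11195 final present; ONE-Glo luminescence is the signal.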

[5] = qHTS assay to identify small molecule agonists of the hypoxia (HIF-1) signaling pathway - cell viability counter screen (AID 1224844; calls by dose curve; note: nearly all actives have a fitted effect of over 50% in size; note: potency is the fitted concentration of half-maximal effect)
Summary of the method: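 HRE-bla ME-180 cells in medium with 0.5% dialyzed FBS were preincubated 5 hrs at 37C, exposed to compounds for 17 hrs, then viability was read as CellTiter-Glo luminescence after 30 min at room temperature, in the reporter wells.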

[6] = qHTS assay to identify small molecule antagonists of the constitutive androstane receptor (CAR) signaling pathway - cell viability counter screen (AID 1224837); note: series mostly up to about 92 µM; nearly all actives have a fitted effect of over 45% in size
Summary of the method: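 HepG2 cells stably expressing hCAR and a CYP2B6-2.2kb reporter were plated and pre-incubated 4 hr at 37 C/5% CO2, then given compounds at 15 concentrations plus 50 nM CITCO (final). After 23 hr, viability was read by CellTiter-Fluor fluorescence.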

[7] = qHTS assay to identify small molecule antagonists of the estrogen related receptor signaling pathway with the pleiotropic PPARgamma coactivator (PGC) from Tox21 10K library - cell viability counter screen (AID 1224840; active = well fitted cell-killing curve with a large enough effect in the repeat runs, not every such curve was filed as active; note: nearly all actives have a fitted effect of over 40% in size)
Summary of the method: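 PGC/ERR cells were seeded at 2,000 cells/well and left 6 hours at 37 C/5% CO2 before pin-tool addition of compounds in DMSO. After 17.5 hours at 37 C, CellTiter-Fluor was added and fluorescence read 30 minutes later.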

[8] = target: Thyrotropin receptor (Homo sapiens) (UniProt P16473); test: qHTS assay to identify small molecule agonists of the thyroid stimulating hormone receptor (TSHR) signaling pathway (AID 1224843; calls by dose curve; note: nearly all actives have a fitted effect of over 45% in size)
Summary of the method: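 Screening of the Tox21 10K collection used HEK293 cells engineered with TSHR at 800 cells per well. After a 30-min room-temperature compound exposure, HTRF cAMP reagents were added and fluorescence recorded 1 h later.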

[9] = qHTS assay to identify small molecule agonists of the estrogen related receptor signaling pathway with the pleiotropic PPARgamma coactivator (PGC) from Tox21 10K library (AID 1224842); note: nearly all actives have a fitted effect of over 15% in size
Summary of the method: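 Luminescence from One-Glo (30 min, room temperature) measured after PGC/ERR cells had 18 h at 37 C with pinned compound (23 nL in DMSO). Cells had been seeded at 2,000 per well and pre-incubated 6 h.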

[10] = qHTS assay to identify small molecule antagonists of the estrogen related receptor signaling pathway with the pleiotropic PPARgamma coactivator (PGC) from Tox21 10K library (AID 1224841; call rule not given here; note: series mostly up to about 92 µM; actives are mostly falling curves and most rising ones were filed inactive; nearly all actives have a fitted effect of over 50% in size)
Summary of the method: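 PGC/ERR reporter cells were seeded at 2,000 cells/well and held 6 hours at 37 C/5% CO2 before pin-tool addition of compounds in DMSO. After 18 hours at 37 C, One-Glo was added and luminescence read after 30 minutes at room temperature.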

Thyrotropin receptor (Homo sapiens), sequence (P16473 whole entry, looked up): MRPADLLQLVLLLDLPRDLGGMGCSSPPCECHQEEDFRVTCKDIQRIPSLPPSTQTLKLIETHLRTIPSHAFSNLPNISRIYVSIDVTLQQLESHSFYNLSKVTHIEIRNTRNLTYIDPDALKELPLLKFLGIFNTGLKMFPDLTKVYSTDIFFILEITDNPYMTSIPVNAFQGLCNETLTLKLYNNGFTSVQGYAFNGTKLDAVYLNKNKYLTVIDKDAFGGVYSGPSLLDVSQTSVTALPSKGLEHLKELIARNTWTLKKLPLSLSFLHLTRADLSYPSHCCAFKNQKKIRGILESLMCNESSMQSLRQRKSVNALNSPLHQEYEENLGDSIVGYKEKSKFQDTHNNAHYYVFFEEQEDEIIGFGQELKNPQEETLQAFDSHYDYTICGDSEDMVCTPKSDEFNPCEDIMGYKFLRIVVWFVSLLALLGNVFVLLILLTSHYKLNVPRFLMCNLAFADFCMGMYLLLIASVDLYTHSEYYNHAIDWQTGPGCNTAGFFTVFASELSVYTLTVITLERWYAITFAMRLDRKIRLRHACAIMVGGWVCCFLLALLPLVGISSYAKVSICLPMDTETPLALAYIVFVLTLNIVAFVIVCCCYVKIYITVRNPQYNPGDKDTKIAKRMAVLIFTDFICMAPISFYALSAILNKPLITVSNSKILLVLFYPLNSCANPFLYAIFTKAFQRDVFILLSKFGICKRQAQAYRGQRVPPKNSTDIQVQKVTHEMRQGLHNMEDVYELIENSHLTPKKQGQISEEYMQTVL
Nuclear receptor subfamily 1 group I member 3 (Homo sapiens), sequence (Q14994 whole entry, looked up): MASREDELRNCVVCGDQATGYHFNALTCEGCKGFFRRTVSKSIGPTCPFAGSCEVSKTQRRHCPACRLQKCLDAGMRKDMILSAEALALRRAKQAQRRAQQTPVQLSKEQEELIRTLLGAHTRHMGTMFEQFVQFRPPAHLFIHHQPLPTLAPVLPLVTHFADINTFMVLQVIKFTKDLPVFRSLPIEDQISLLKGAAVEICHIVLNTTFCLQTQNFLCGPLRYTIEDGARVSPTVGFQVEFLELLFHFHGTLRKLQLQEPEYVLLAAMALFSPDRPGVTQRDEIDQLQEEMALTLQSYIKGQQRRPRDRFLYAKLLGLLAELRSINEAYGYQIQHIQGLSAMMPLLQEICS
Luciferin 4-monooxygenase (Photinus pyralis), sequence (P08659 whole entry, looked up): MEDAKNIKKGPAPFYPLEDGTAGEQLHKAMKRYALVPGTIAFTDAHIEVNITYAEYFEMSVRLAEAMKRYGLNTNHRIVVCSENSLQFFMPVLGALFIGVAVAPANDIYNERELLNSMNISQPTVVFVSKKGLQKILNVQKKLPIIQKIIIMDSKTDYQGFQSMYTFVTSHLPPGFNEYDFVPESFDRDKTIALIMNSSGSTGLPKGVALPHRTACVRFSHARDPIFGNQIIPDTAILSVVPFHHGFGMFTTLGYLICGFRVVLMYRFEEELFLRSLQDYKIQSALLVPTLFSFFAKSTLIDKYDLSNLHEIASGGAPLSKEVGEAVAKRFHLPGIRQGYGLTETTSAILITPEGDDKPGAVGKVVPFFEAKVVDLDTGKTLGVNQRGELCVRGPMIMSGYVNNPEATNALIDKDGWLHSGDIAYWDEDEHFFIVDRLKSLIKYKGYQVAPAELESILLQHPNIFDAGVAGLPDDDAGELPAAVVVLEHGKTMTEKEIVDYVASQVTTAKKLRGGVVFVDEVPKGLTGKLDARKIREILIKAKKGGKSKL

Row | SMILES | Potency [1] | Potency [2] | Potency [3] | Potency [4] | Potency [5] | Potency [6] | Potency [7] | Potency [8] | Potency [9] | Potency [10]
1 | CC1=C(/C=C/C(C)=C\C=C\C(C)=C\C(=O)O)C(C)(C)CCC1 | 39.9 µM (active) | inactive | inactive | 24.3 µM (active) | 49 µM (active) |  |  |  |  | 
2 | C=CC(=O)NCOCC(C)C | inactive | inactive |  |  | inactive | inactive | inactive | inactive |  | 
3 | CCOC(=O)/C=C/C(=O)O | inactive | inactive |  |  | inactive | inactive | inactive | inactive |  | 
4 | CCc1c2c(nc3ccc(OC(=O)N4CCC(N5CCCCC5)CC4)cc13)-c1cc3c(c(=O)n1C2)COC(=O)[C@]3(O)CC | inactive | inactive | 2.98 µM (active) | inactive |  |  |  | inactive |  | 
5 | COCCOC(=O)C1=C(C)NC(C)=C(C(=O)OC/C=C/c2ccccc2)C1c1cccc([N+](=O)[O-])c1 (configuration not stated) | inactive | inactive | inactive |  | inactive |  |  |  | inactive | 
6 | OC/C(Br)=C(\Br)CO | inactive | inactive |  | inactive | inactive |  | inactive | inactive | inactive | inactive
7 | CCCCC(CC)C(=O)OCCOCCOCCOCCOC(=O)C(CC)CCCC (configuration not stated) | inactive |  | inactive | inactive | inactive | inactive | inactive |  | inactive | 
